# Source: PubChem
# BAZ2B inh: inhibitors of human BAZ2B bromodomain; AlphaScreen BAZ2B-H3K14Ac peptide displacement; 360,000 compounds, 4.4% hits; Potency, µM (titrated, usually from 114 µM), for the others: top-dose activity change, negative = inhibition, hits mostly inhibitors; AID 504333; Q9UIF8; note: % is set by controls: 0 for no effect and ±100 for the full control effect; nearly all actives have a fitted effect of over 60% in size
#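 BAZ2B 50 nM plus b-H3(5-23)K14Ac 50 nM, PBS pH 7.4/0.01% Tween-20, 30 min RT; compound added (max 110 uM), 30 min RT; streptavidin donor/Ni-chelate acceptor beads 10 ug/mL final, 20 min dark; AlphaScreen read.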
# JMJD2A Tudor: JMJD2A Tudor domain (human) inhibition; O75164; AlphaScreen JMJD2A-Tudor / H3K4me3 peptide binding; Potency, µM (highest dose often 114 µM), without a hit: at the top dose activity change, negative = inhibition, hits mostly inhibitors; 390,000 compounds, 4.4% hits; note: % is set by controls: 0 for no effect and ±100 for the full control effect; nearly all actives have a fitted effect of over 50% in size
# G9a inh: blocks human histone lysine methyltransferase G9a; Q96KQ7; G9a H3K9 monomethylation, AlphaScreen, 2 h; Potency, µM (series often up to 102 µM), without a hit: at the top dose activity, negative = inhibition, actives largely listed as inhibitors; 350,000 compounds, 8.8% hits; AID 504332; note: % is set by controls: 0 for no effect and ±100 for the full control effect; nearly all actives have a fitted effect of over 75% in size
# Target sequence (Q96KQ7 913-1193 limits assumed): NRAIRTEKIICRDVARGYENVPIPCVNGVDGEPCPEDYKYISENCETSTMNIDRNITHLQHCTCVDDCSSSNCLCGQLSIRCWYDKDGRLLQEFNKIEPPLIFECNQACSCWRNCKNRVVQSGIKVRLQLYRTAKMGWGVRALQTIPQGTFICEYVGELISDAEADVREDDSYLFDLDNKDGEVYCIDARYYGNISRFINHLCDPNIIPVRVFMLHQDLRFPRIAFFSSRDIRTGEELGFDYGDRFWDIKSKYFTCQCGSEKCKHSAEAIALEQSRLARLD
#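 Chemiluminescent proximity detection of H3K9 monomethylation, read after 10 min bead incubation in the dark. Reaction: 20 nM G9a, 500 nM biotin-H3K9 peptide, 20 uM SAM cofactor, 2 h, room temperature, following 15 min enzyme-compound preincubation.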
# HP1b binding inh: inhibitors of HP1-beta chromodomain binding to methylated histone tails; P83916; AlphaScreen HP1-beta / biotin-H3K9me3 peptide binding; Potency, µM (titrated, usually from 114 µM), for inactives: top-dose activity change, negative = inhibition, hits mostly inhibitors; 390,000 compounds, 0.56% hits; note: nearly all actives have a fitted effect of over 70% in size
# Target sequence (P83916 whole entry, looked up): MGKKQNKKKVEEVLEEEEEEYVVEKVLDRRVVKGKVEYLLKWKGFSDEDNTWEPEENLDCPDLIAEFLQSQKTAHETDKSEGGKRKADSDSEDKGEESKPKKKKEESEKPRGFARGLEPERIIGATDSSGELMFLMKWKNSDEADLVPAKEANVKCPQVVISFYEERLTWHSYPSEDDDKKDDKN
#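 AlphaScreen: HP1-beta (50 nM) preformed 30 min with biotin-H3(1-18)K9me3 peptide (50 nM) in PBS pH 7.4, 0.01% Tween-20. Compound added for 30 min at RT, then streptavidin donor/nickel chelate acceptor beads (10 ug/mL) for 30 min.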
# GLS inhibitor: inhibitors of human glutaminase (GLS); O94925; GLS enzymatic activity, qHTS titration; Potency, µM (top dose mostly 45.5 µM), for the others: at the top dose activity change, negative = inhibition, most hits filed as inhibitors; 410,000 compounds, 0.21% hits; AID 624170; note: % is set by controls: 0 for no effect and ±100 for the full control effect
#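 Human kidney-isoform GLS in 45 mM KH2PO4 pH 8.2, 0.02% Tween-20, with compound, started with 1mM L-Glutamine (added stock). Glutamate oxidase/HRP/Amplex red coupled fluorescence read at start and after 30 min at RT.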
# The depositor's hits bear a star; ? = inconclusive; . = no result shown; [ ] = dose if it differs, or a comment. Shown are actives, neighbours in structure and some others; about 10% of the full set was active somewhere. Calls come from the whole dose curve; as a rule, active = well fitted curve in the direction sought with a large enough effect; inconclusive = small, poorly fitted or top-dose-only effect, or another doubt; inactive = no such curve, though single readings can be large; an effect the other way counts as inactive or inconclusive. Potency is the fitted concentration of half-maximal effect.
SMILES,BAZ2B inh,JMJD2A Tudor,G9a inh,HP1b binding inh,GLS inhibitor
O=C(CNS(=O)(=O)c1ccc(F)cc1)N1CCCC1,.,-5%,.,25%,3%
CN(C)CCCn1cc(C2=C(c3c[nH]c4ccccc34)C(=O)NC2=O)c2ccccc21,.,.,14µM*,.,.
CCN(C(=O)N1CCOCC1)c1ccccc1C,8%,-7%,2%,51%,-9%
O=C(Nc1ccc2c(c1)OCO2)C1CCCCC1,-17%,11%,?,27%,-9%
CCCCNC(=O)CCn1c(=O)c2ccccc2n(CC(=O)Nc2ccccc2OCC)c1=O,6%,20%,7%[12.7 µM],29%,-12%
COCCNC(=O)Nc1cc(C(=O)NCc2ccc(C(C)C)cc2)ccc1N1CCCC1,?,-12%,-2%[59 µM],18%,54%
CCCCn1c(SCC(=O)NC2CCS(=O)(=O)C2)nnc1-c1ccc(OC)cc1 (configuration not stated),0%,-4%,?,31%,10%
COc1ccc(N=Nc2cc(C)ccc2O)cc1,8.9µM*,25µM*,?,14µM*,10%
COc1ccc(N2CCN(C(=O)c3ccc(SC)cc3OC)CC2)cc1,-37%,-34%,28µM*,-10%,1%
Cc1ccc(C(=O)NCCCn2ccnc2)cn1,50µM*,5%,-5%,11%,0%
COc1ccc(Oc2ncc3nc(C)c(=O)n(-c4ccc(OC)cc4)c3n2)cc1,.,.,-5%[12.7 µM],.,.
O=C(CSC1=NNC(c2ccccn2)S1)Nc1cccc(Cl)c1 (configuration not stated),7.1µM*,22µM*,.,14%,13%
Nc1[nH]n2c(=O)cc(-c3ccccc3)nc2c1N=Nc1ccc(S(N)(=O)=O)cc1,?,?,35µM*,-14%,20%
Brc1cccc(OCCCCN2CCCCC2)c1,?,50µM*,7.1µM*,?,6%
COc1cccc(CNC(=O)Cc2ccc(NC(=O)C3=C(C)OCCS3)cc2)c1,50µM*,?,-13%,17%,-2%
C=CCc1cccc2cc(C(=O)Nc3ccc(S(=O)(=O)Nc4nnc(CC)s4)cc3)c(=O)oc12,22µM*,28µM*,?,28µM*,-17%
CN1CCN(CC#CCC(O)(c2ccccc2)c2ccccc2)CC1,-22%,-11%,71µM*,15%,-12%
CCN(c1ccccc1)S(=O)(=O)c1ccc(N2CCN(c3ccc(OC)cc3)CC2)nc1,.,-31%,.,-3%,24%
CC(C)CC(=O)NC(=S)Nc1cccc(NC(=O)c2ccccc2Cl)c1,-3%,?,7.9µM*,23%,3%
O=C(/C=C\NCC(=O)c1ccccc1)c1ccc(F)cc1,-37%,-20%,11µM*,33%,-2%
CCN(C(=O)c1cc2c(=O)oc3ccccc3c2s1)c1ccc(C)c(C)c1,-7%,-5%,7%[59 µM],31%,-2%
Cc1cccc(-c2nc(S(=O)(=O)c3ccc(F)cc3)c(NCCCN3CCOCC3)o2)c1,71µM*,?,.,?,5%
N#Cc1nc(COc2ccc(F)cc2)oc1NCCCn1ccnc1,-35%,?,-8%[12.7 µM],-10%,8%
CCOc1cc(/C=C2\C(=O)ON=C2C)ccc1OCc1ccccc1,-25%,-18%,13µM*,6%,-16%
Cc1cc(C)c(NC(=O)CSc2nc3ccccc3nc2N2CCCCC2)c(C)c1,-5%,-8%,7%[59 µM],23%,-19%
CCOC(=O)c1c(/N=C/c2ccc(OC)cc2O)sc2c1CCN(C)C2,40µM*,45µM*,.,?,0%
c1ccc(Nc2nc(-c3ccccc3)nc3ccccc23)cc1,-7%,32%,0%[0.501 µM],102%,1%
CCOC(=O)CSc1nnc(NC(=O)CN2CCCCC2)s1,-4%,50µM*,5%[12.7 µM],23%,34%
